The record followed here is PubChem BioAssay AID463173 (ICCB-Longwood Screening Facility, Harvard Medical School, 2010).

The structures appear in SMILES notation. In all, about 52,000 compounds went through this assay and about 4,300 (8.3%) were called active. Only a selection was taken, and actives are over-represented in it overall. Values without a mark were called inactive. Cut-off read from the data, not from the text of the source: active = survival mostly below about 52% (no sharp cut-off); inactive = mostly above about 56%.

The test system of this experiment is DeltatarO mutant. Description: growth inhibition of S. aureus wild type versus tarO mutant, primary screen, teichoic acid synthesis inhibitors, RN4220, OD600 (AID 463173). As to conditions: OD600, 18 h, active compounds read low, screened at 18.75 µg/mL (by protocol).
With `Cc1ccc2c(c1)CC(C)N2S(=O)(=O)c1nnc(NC(=O)C(C)C)s1` (configuration not stated), the survival is 58%.

For the molecule `Cc1ccc(NC(=O)CSc2nc3n[nH]c(C)c3c(=N)n2-c2ccccc2C)cc1C`, the survival was 77%.

Consider `c1ccc(-c2cc3ccsc3s2)cc1`, for which the survival was 99%.

For `COc1ccccc1-c1cc(C(=O)N2CCCCC2C)no1` (configuration not stated), the survival is 11% (active).

Take `CC(NC(=O)c1ccc2c(c1)CCN2S(C)(=O)=O)c1ccccc1` (configuration not stated): the survival is 91%.

In the case of `CCCN1CCN(CCCNC(=O)c2ccc3c(c2)sc2nc(-c4ccc(OC)cc4)cn23)CC1`, the survival was 73%.

Turning to `CCCn1c2ccccc2c2cnn(CC(=O)N3CCN(c4ccccc4F)CC3)c(=O)c21`, the survival was -4% (active).

`CCN1CCN(c2oc(-c3ccc(COc4ccc(C)cc4)o3)nc2C#N)CC1`: the survival was 38% (active).

`COc1cccc(-n2nnc3c(sc4nc(C)cc(C)c43)c2=O)c1`: the survival was 91%.

Consider `CCN1CCN(CCCNC(=O)c2cc3c(s2)-c2c(C)cccc2OC3)CC1`, for which the survival was 102%.

Turning to `COc1ccc(Cl)cc1NC(=O)Cn1nc(C(F)(F)F)c2c1CCC2`, the survival is 72%.

With `CCN(CC)S(=O)(=O)c1nnc(NC(=O)c2ccc(C)cc2)s1`, the survival is 63%.

Regarding `Cc1cc(=O)[nH]c2nnc(SCC(N)=O)n12`, the survival was 69%.

Turning to `Cc1ccc(C)c(NC(=O)CSc2c3c(nc4ccc(Cl)cc24)CCCC3)c1`, the survival was 53%.

For `CC(Nc1ccc(-c2nc(-c3ccco3)no2)cc1[N+](=O)[O-])c1ccccc1` (configuration not stated), the survival was 100%.

Regarding `Cc1cc(OCC(=O)NCCc2nc3ccccc3[nH]2)cc(C)c1Cl`, the survival was 44% (active).

On to `COc1ccccc1-c1cc(C(F)(F)F)nc(S(=O)(=O)CCCC(=O)Nc2cc(Br)ccc2O)n1`, for which the survival was 45% (active).

In the case of `COc1cc(Cl)c(NC(=O)CCS(=O)(=O)c2ccc3c(c2)NC(=O)CO3)c(OC)c1`, the survival was 90%.

For the molecule `CCCCC(CC)Cn1c(Oc2ccccc2)nc2c1c(=O)n(C)c(=O)n2C` (configuration not stated), the survival was -15% (active).

As for `COc1ccc(Cl)cc1NC(=O)CCc1c(C)nc2c(c1C)c(=O)n(C)c(=O)n2C`, the survival is 94%.

`Clc1cccc(N2CCN(c3ncnc4c3nc3n4CCCC3)CC2)c1`: the survival was 114%.

Take `Cc1ccc(Cl)cc1NC(=O)Cn1nnc2sc3c(c2c1=O)CCC(C(C)(C)C)C3` (configuration not stated): the survival is 58%.

Regarding `Cc1ccc2nc(/C(C#N)=C/c3ccc(-c4cccc(Cl)c4)o3)[nH]c2c1`, the survival is 6% (active).

`Cc1ccccc1C(=O)Nc1ccc2nc(SCC(=O)N3CCc4ccccc43)sc2c1`: the survival was 106%.

Regarding `Cc1ccc(OCC(=O)OCc2cc(=O)n3nc(C4CCCCC4)sc3n2)cc1`, the survival was 120%.

As for `CNC(=O)c1c(NC(=O)/C=C/c2ccccc2)sc2c1CCC2`, the survival is 87%.

Take `COC(=O)c1ccc2c(=O)n(CCCCCC(=O)NCCc3ccccc3)c(=O)[nH]c2c1`: the survival is 79%.

For the molecule `O=C(Cn1cc(S(=O)(=O)Cc2cccc(Cl)c2)c2ccccc21)NCc1ccccc1Cl`, the survival is 91%.

Consider `Cc1ccc(NC(=O)c2ccc(CN3CC(=O)N4CCCCC4C3=O)cc2)cc1C` (configuration not stated), for which the survival is 77%.

Consider `O=C(c1ccc2c(Cl)c3c(nc2c1)CCCC3)N1CCN(c2ccccc2)CC1`, for which the survival is 20% (active).

In the case of `CCOc1ccccc1CNC(=O)c1cnc2sc(N3CCOCC3)nn2c1=O`, the survival was 67%.

Turning to `COc1ccc(Br)cc1CNC(=O)c1cnc2sc(N3CCC(C)CC3)nn2c1=O`, the survival is 78%.

Take `COCc1cc(C)nc2sc3c(=O)n(-c4cc(C)ccc4C)nnc3c12`: the survival is 87%.

As for `COc1ccc(-c2nc(S(=O)(=O)c3ccccc3)c(N3CCC(C)CC3)o2)cc1`, the survival was 74%.

In the case of `COC(=O)c1cc(OC)c(OC)c(OC)c1NC(=O)c1cc(=O)n(C)c(=O)n1C`, the survival is 78%.

For the molecule `CCc1nc2ccc(C(=O)NCCc3ccc(OC)c(OC)c3)cc2nc1CC`, the survival was 88%.

Turning to `COc1ccc(CNC(=O)CSc2n[nH]c(-c3ccc(F)cc3)n2)cc1`, the survival is 109%.

As for `CCn1cnc2sc(C(=O)Nc3ccccc3)c(C)c2c1=O`, the survival was 87%.

For the molecule `COC(=O)c1cc2sc(Cl)cc2n1Cc1nc(-c2ccccc2C)oc1C`, the survival is 78%.

Turning to `CC1CCCc2sc3nc(SCC(=O)c4ccc(Br)cc4)nc(N)c3c21` (configuration not stated), the survival is 42%.

On to `CCc1ccc(NC(=O)c2ccc(F)c(S(=O)(=O)N(C)C3CCCCC3)c2)cc1`, for which the survival is 84%.

On to `CC(=O)Nc1ccc(-n2c(CCC(=O)O)ccc2-c2ccc(Br)cc2)cc1`, for which the survival is 45% (active).

Take `Cc1ccccc1NC(=O)C(C)Sc1nnc(-c2ccccc2O)o1` (configuration not stated): the survival was 69%.

Consider `O=C(c1ccc(Cl)cc1)N1CCCCC1CCN1CCOCC1` (configuration not stated), for which the survival is 104%.

On to `O=C(CN1C=NS(=O)(=O)c2ccccc21)Nc1ccc(F)cc1`, for which the survival was 87%.

On to `Cc1nn(CCC(=O)NCc2ccc(N(C)C)cc2)c(=O)c2nn(-c3ccccc3)c(C)c12`, for which the survival is 95%.

As to `COc1ccc(NC(=O)c2nc(SCc3ccccc3F)ncc2Cl)cc1`, the survival is 73%.

Turning to `O=C(NCCc1csc(-c2ccc(F)cc2)n1)c1cccs1`, the survival was 72%.

As for `O=C(Nc1ccccc1C(=O)OCc1cc(=O)n2ccsc2n1)c1ccc(Cl)cc1`, the survival was 76%.

For the molecule `O=C(CN1C(=O)C2CCCCN2c2ccc(C(=O)N3CCCC3)cc21)NCc1cccc(Cl)c1` (configuration not stated), the survival was 68%.

Consider `CCc1ccc(NS(=O)(=O)c2ccc3[nH]cc(C(=O)NCc4ccc(C)cc4)c(=O)c3c2)cc1`, for which the survival was 65%.

As to `COc1ccc(N(C)C(=O)c2cn(C)c(=O)c3cc(OC)c(OC)cc23)cc1`, the survival was 177%.

`O=C(c1cccs1)c1cn(CCOc2ccc(Cl)cc2)c2ccccc12`: the survival is 156%.

Regarding `Cc1ccc(C)c(Cn2c(=O)n(Cc3ccco3)c(=O)c3oc4ccccc4c32)c1`, the survival is 97%.

In the case of `COc1ccc(CC(=O)NCc2ccc3c(c2)CCN3C(=O)c2ccc(Cl)cc2)cc1OC`, the survival is 86%.

Turning to `CC1=C(c2ccc(C)c(C)c2)S(=O)(=O)N(Cc2ccc(C(=O)NCc3cccc(C)c3)cc2)C1=O`, the survival is 77%.

As to `CCCN(CCC)S(=O)(=O)c1ccc(C(=O)N2CCC(=O)c3ccccc32)cc1`, the survival was 94%.
